# According to PubChem BioAssay (NCI):
# The panel holds about 83,000 compounds, 20% with a hit somewhere; the sample as a whole holds those more often.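 Single-dose data. Exposure time 48 hours. Values below 10 considered active.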 A number with no mark means an inactive call. Activity calls are given as the source filed them.
# System: ACHN renal
# Test: NCI-60 one-dose screen, 48 h (100 = growth as untreated, 0 = no growth, -100 = all killed)
# Settings: 10 µM unless noted
row,Compound,growth
1,C#C[C@]1(O)CC[C@H]2[C@@H]3CC=C4c5sc(Nc6cccc(C)n6)nc5CC[C@]4(C)[C@H]3CC[C@@]21C,33.1%
2,Clc1ccc(-c2csc(N/N=C/c3nc4ccccc4n3C3CC3)n2)cc1,104%
3,O=C(NNc1nc2cc(F)c(F)cc2n2cccc12)c1ccncn1,14.1%
4,CCn1c2ccc(/C=N/NS(=O)(=O)CCN(C)C)cc2c2cc(/C=N/NS(=O)(=O)CCN(C)C)ccc21,97%
5,COc1ccc(-c2nnc(/N=C3/C(=O)Nc4ccc(Br)cc43)o2)cc1,93.7%
6,O=C(CCCCCCN1CC(=O)N2[C@@H](c3ccc(Cl)c(F)c3)c3[nH]c4ccccc4c3C[C@H]2C1=O)NO,92.1%
7,O=C(N/N=C\c1ccc(Cl)cc1)c1ccc2nc(-c3ccc(Br)cc3)[nH]c2c1,-12.6% (active)
8,O=C1CSC(=O)N1Cc1cc2ccccc2nc1Cl,104%
9,CCCCSc1nnc(-c2ccc(-c3ccc(Cl)cc3)nc2C)o1,104%
10,COc1ccc(/C=N\NC(=O)c2ccc3nc(-c4ccc(Br)cc4)[nH]c3c2)cc1,35.1%
11,NS(=O)(=O)c1ccc(Nc2nc(N/N=C/c3ccc([N+](=O)[O-])cc3)nc(Nc3ccccc3)n2)cc1,82.6%
12,COc1cc(NC2=C(Cl)C(=O)c3nc(C)ccc3C2=O)cc(OC)c1,-99.6% (active)
13,Cc1ccc(/C=C/CC(=O)Nc2ccc(C(=O)Nc3ccc(F)cc3N)cc2)cn1,80.8%
14,O=C(c1ccc(O)cc1)[C@@H]1[C@@H]2CCCN2[C@@]2(C(=O)N(C(=O)c3ccc(F)cc3)c3ccccc32)[C@H]1c1ccc(F)cc1,90%
15,COc1ccc(S(=O)(=O)n2cc(C=O)c3ccccc32)c(OC)c1,85.6%
16,C#C[C@]1(O)CC[C@H]2[C@@H]3CC=C4c5sc(Nc6cc(Cl)ccn6)nc5CC[C@]4(C)[C@H]3CC[C@@]21C,32.5%
17,N#C/C(=C\c1ccc2ccccc2c1)C(=O)Nc1sc2c(c1C#N)CCC2,104%
18,CN1CCN(Cc2ccc(NC(=O)c3cncc(C#Cc4cnc5ccc(O[C@H]6CCOC6)nn45)c3)cc2C(F)(F)F)CC1,-97.1% (active)

row,Compound,growth
1,C/C=C/C=C1\C[C@H]2CO[C@H](O2)C1=O,103%
2,O=C(NNc1nc2cc(F)cc(F)c2n2cccc12)c1ncccn1,9.54% (active)
3,C#CCOc1ccc(/C=N/Nc2nc(-c3cc(Cl)ccc3Cl)cs2)cc1,97.8%
4,COc1ccc(-c2nc(SCC(C)C)nc(N/N=C\c3cccc([N+](=O)[O-])c3)c2C#N)cc1,8.66% (active)
5,CNC(=O)c1cc(Oc2ccc3nc(NC(=O)c4ccc(CN5CCN(C)CC5)c(C(F)(F)F)c4)sc3c2)ccn1,76.9%
6,C#C[C@]1(O)CC[C@H]2[C@@H]3CC=C4c5sc(Nc6ccc(OC)nc6)nc5CC[C@]4(C)[C@H]3CC[C@@]21C,33.4%
7,O=C1Nc2ccc(Br)cc2/C1=N\c1nnc(-c2ccc(Cl)cc2)o1,74.9%
8,CC(C)c1nn(-c2ccccc2)c(N2CCCCC2)c1/C=N/NC(N)=S,87.2%
9,COc1cc(/C=C/C(=O)c2ccc(N3CCN(C)CC3)cc2)ccc1F,79%
10,CC1CCN(S(=O)(=O)c2ncsc2-c2ccccc2)CC1,87%
11,O=C1[C@@H]2Cc3c([nH]c4ccccc34)[C@H](c3c(Cl)cccc3Cl)N2C(=O)CN1C1CCN(Cc2ccccc2)CC1,43.5%
12,C#C[C@]1(O)CC[C@H]2[C@@H]3CC=C4c5sc(Nc6ccncc6)nc5CC[C@]4(C)[C@H]3CC[C@@]21C,18.8%
13,C#CCOc1ccc(/C=N/Nc2nc(-c3cc4cc(Br)cc(Br)c4oc3=O)cs2)cc1,98.8%
14,O=C1c2c(c3c4cccnc4[nH]c3c3ccc4ccccc4c23)C(=O)N1CCN1CCCCC1,20%
15,NS(=O)(=O)Oc1ccc2nc(Nc3ccc(F)c(F)c3)ccc2c1,85.8%
16,Cc1ccc(-c2csc(N/N=C/c3nc4ccccc4n3C3CC3)n2)cc1,1.34% (active)
17,O=C1c2c(c3c4cc(Br)ccc4[nH]c3c3ccc4ccccc4c23)C(=O)N1CCN1CCCCC1,18.5%
18,Cc1cnc2nc(NN)[nH]n12,98.4%
